Hit rate of the full screen: of about 39,000 compounds, about 3,300 (8.5%) were called active. The sample as a whole holds a higher share of actives than the screen did.
Tested on: HepG2
Experiment: cytotoxicity call (relative viability < 0.9)
Conditions: 10 µM

| SMILES | cytotoxicity call |
| --- | --- |
| Cc1ccc(S(=O)(=O)N(C)C[C@H]2Oc3ccc(N(C)C)cc3CC(=O)N([C@@H](C)CO)C[C@H]2C)cc1 | inactive |
| C[C@@H]1CN([C@H](C)CO)C(=O)Cc2cc(NC(=O)Nc3ccc4c(c3)OCO4)ccc2O[C@@H]1CN(C)Cc1ccc(Cl)c(Cl)c1 | inactive |
| COc1cccc(CNC(=O)c2cc3c(c(-c4cccc(-c5ccncc5)c4)n2)[C@@H](CCO)N([S@@](=O)C(C)(C)C)C3)c1 | inactive |
| C[C@@H]1ON(c2ccc(I)cc2)[C@H](c2ccc(OC(=O)OC(C)(C)C)cc2)[C@H]1C(=O)N1C(=O)OC[C@H]1Cc1ccccc1 | inactive |
| CC(=O)NCCCC[C@@H]1NC(=O)[C@@H]2C[C@H](C(=O)NCCCC[N+](C)(C)C)[C@H](c3cccc(OCCO)c3)N2C1=O | active |
| C[C@@H]1CN([C@@H](C)CO)C(=O)c2cc(NC(=O)Nc3ccc(C(F)(F)F)cc3)ccc2O[C@@H](C)CCCCO[C@H]1CN(C)CC1CCCCC1 | inactive |
| C[C@@H]1CN([C@@H](C)CO)C(=O)Cc2cc(NS(=O)(=O)c3cccs3)ccc2O[C@@H]1CN(C)S(=O)(=O)c1cn(C)cn1 | inactive |
| C[C@@H]1CN([C@H](C)CO)C(=O)Cc2cc(NC(=O)Cc3cn(C)c4ccccc34)ccc2O[C@H]1CN(C)Cc1ccc(C(=O)Nc2ccccc2N)cc1 | inactive |
| COc1ccc(NC(=O)Nc2cccc3c2O[C@@H](CN(C)Cc2ccc(Oc4ccccc4)cc2)[C@@H](C)CN([C@H](C)CO)C3=O)cc1 | active |
| COC(=O)[C@H]1CN(C)CCC1=O | inactive |
| COc1ccc(NC(=O)Nc2ccc3c(c2)C(=O)N([C@@H](C)CO)C[C@@H](C)[C@H](CN(C)C(=O)Nc2cccc4ccccc24)OCCCC[C@@H](C)O3)cc1 | inactive |
| CCN1C(=O)S/C(=C\C(=O)O)C1=O | inactive |
| C[C@@H]1CCCCO[C@@H](CN(C)S(=O)(=O)c2ccc(F)cc2)[C@H](C)CN([C@@H](C)CO)C(=O)c2cc(NC(=O)NC3CCCCC3)ccc2O1 | inactive |
| Cc1cc(Nc2ncc(Cl)c(Nc3ccccc3S(=O)(=O)C(C)C)n2)c(OC(C)C)cc1C1CCNCC1 | active |
| CCCOc1ccc(C(=O)OCCN(CC)CC)cc1N.Cl | inactive |
| NCc1ccno1 | inactive |
| Cc1ccc(S(=O)(=O)Nc2ccc3c(c2)C(=O)N([C@@H](C)CO)C[C@H](C)[C@H](CN(C)C(=O)Nc2cccc4ccccc24)OCCCC[C@H](C)O3)cc1 | inactive |
| CCCN(C)C[C@H]1OCCCC[C@@H](C)Oc2ccc(NC(=O)c3ccccc3)cc2C(=O)N([C@H](C)CO)C[C@H]1C | inactive |
| C[C@@H]1CN([C@@H](C)CO)C(=O)CCCn2nncc2CO[C@@H]1CN(C)S(=O)(=O)c1ccc(C#N)cc1 | inactive |
| C[C@H](CO)N1C[C@H](C)[C@H](CN(C)S(=O)(=O)c2cccs2)Oc2ccc(NS(=O)(=O)c3ccc(F)cc3)cc2CC1=O | inactive |
| C[C@@H]1CCCCO[C@@H](CN(C)S(C)(=O)=O)[C@H](C)CN([C@@H](C)CO)C(=O)c2cc(NS(C)(=O)=O)ccc2O1 | inactive |

| SMILES | cytotoxicity call |
| --- | --- |
| C=CN1CCCC1=O | inactive |
| C=CCOC(=O)[C@@H]1[C@H]2C(=O)O[C@H](c3ccccc3)[C@H](c3ccccc3)N2[C@H](c2ccc(OCCOC(=O)[C@H]3C[C@H]4C(=O)NCC(=O)N4[C@H]3c3ccc(O)cc3)cc2)[C@@]12C(=O)Nc1ccccc12 | inactive |
| C[C@H](CO)N1C[C@H](C)[C@H](CN(C)S(=O)(=O)c2ccc(F)cc2)Oc2ncc(C#Cc3cccc(F)c3)cc2C1=O | active |
| COc1ccc(S(=O)(=O)Nc2ccc3c(c2)C(=O)N([C@H](C)CO)C[C@@H](C)[C@H](CN(C)Cc2ccc(C(F)(F)F)cc2)OCCCC[C@@H](C)O3)cc1 | active |
| COc1ccc(S(=O)(=O)Nc2ccc3c(c2)C(=O)N([C@H](C)CO)C[C@H](C)[C@@H](CN(C)Cc2ccc(Cl)c(Cl)c2)OCCCC[C@H](C)O3)cc1 | active |
| Cc1ccc(S(=O)(=O)Nc2ccc3c(c2)CC(=O)N([C@@H](C)CO)C[C@H](C)[C@H](CN(C)Cc2ccc(C(F)(F)F)cc2)O3)cc1 | inactive |
| CC(C)NC(=O)Nc1ccc2c(c1)CC(=O)N([C@H](C)CO)C[C@H](C)[C@@H](CN(C)S(=O)(=O)c1ccc(Cl)cc1)O2 | inactive |
| C[C@@H]1CN([C@H](C)CO)C(=O)c2cc(NS(=O)(=O)c3ccccc3)ccc2O[C@@H](C)CCCCO[C@@H]1CN(C)Cc1ccc(C(F)(F)F)cc1 | inactive |
| CCS(=O)(=O)NCC[C@H]1CC[C@H](NC(=O)C2CCOCC2)[C@H](CO)O1 | inactive |
| CCOC(=O)c1snc2c(=O)nc[nH]c12 | inactive |
| CC(C)NC(=O)Nc1ccc2c(c1)C(=O)N([C@H](C)CO)C[C@@H](C)[C@H](CN(C)Cc1ccc(C(=O)O)cc1)O2 | inactive |
| Cc1ccc(S(=O)(=O)N(C)C[C@@H]2Oc3ccc(NC(=O)Cn4cnnn4)cc3C(=O)N([C@@H](C)CO)C[C@@H]2C)cc1 | inactive |
| COc1ccc(NC(=O)[C@H]2[C@@H](c3ccc(C)cc3)CC(=O)N2C(=O)OCc2ccccc2)c2ncccc12 | active |
| C[C@@H]1CCCCO[C@@H](CN(C)S(C)(=O)=O)[C@H](C)CN([C@@H](C)CO)C(=O)c2cc(NS(=O)(=O)c3ccc(F)cc3)ccc2O1 | inactive |
| C[C@@H]1CCCCO[C@H](CN(C)Cc2ccc(Cl)c(Cl)c2)[C@H](C)CN([C@@H](C)CO)C(=O)c2cc(NC(=O)Nc3ccc(C(F)(F)F)cc3)ccc2O1 | active |
| COCCNCc1ccc(-c2cc3nccc(Oc4ccc(NC(=O)C5(C(=O)Nc6ccc(F)cc6)CC5)cc4F)c3s2)nc1 | active |
| O=C(COc1ccc(S(=O)(=O)N2CCOCC2)cc1)N1CCOCC1 | inactive |
| CN1C(=O)c2cc(NC(=O)Cc3cccs3)ccc2OC[C@@H]2O[C@@H](CC(=O)NCCCN3CCOCC3)CC[C@H]21 | inactive |
| O=C(N[C@H]1CC[C@H](CCNS(=O)(=O)c2ccc(F)cc2)O[C@H]1CO)C1CC1 | inactive |
| O=C(C[C@@H]1CC[C@H]2[C@@H](COC[C@@H](O)CN2C(=O)c2ccc(F)cc2)O1)NCCCN1CCOCC1 | inactive |
| COc1ccc(NC(=O)N(C)C[C@H]2Oc3ccc(NC(=O)CCN4CCOCC4)cc3C(=O)N([C@@H](C)CO)C[C@H]2C)cc1 | inactive |

| SMILES | cytotoxicity call |
| --- | --- |
| O=C([O-])CCC(=O)OCC(NC(=O)C(Cl)Cl)C(O)c1ccc([N+](=O)[O-])cc1.[Na+] (stereo unspecified) | active |
| COc1ccc(S(=O)(=O)N(C)C[C@H]2Oc3c(NC(=O)NC(C)C)cccc3C(=O)N([C@H](C)CO)C[C@@H]2C)cc1 | inactive |
| C[C@@H]1CN([C@@H](C)CO)C(=O)Cc2cc(NC(=O)Nc3cccc4ccccc34)ccc2O[C@@H]1CN(C)S(=O)(=O)c1ccc(Cl)cc1 | active |
| CC(CN(C)C)CN1c2ccccc2Sc2ccccc21.O=C(O)C(O)C(O)C(=O)O (stereo unspecified) | active |
| Nc1ccc(-n2cc(CCC(=O)NO)nn2)cc1 | inactive |
| CO[C@@H]1CN(C)C(=O)c2cc(NC(=O)c3cc(C)on3)ccc2OC[C@@H](C)N(S(=O)(=O)c2ccccc2)C[C@H]1C | inactive |
| C[C@H]1CN([C@@H](C)CO)C(=O)c2cccc(NC(=O)CCCCCC(=O)Nc3ccccc3N)c2O[C@H]1CN(C)Cc1ccc(-c2ccccc2)cc1 | inactive |
| COc1ccc(S(=O)(=O)Nc2ccc3c(c2)C(=O)N([C@H](C)CO)C[C@@H](C)[C@H](CN(C)Cc2ccc(Cl)c(Cl)c2)OCCCC[C@H](C)O3)cc1 | active |
| Cc1noc(C)c1S(=O)(=O)Nc1ccc2c(c1)C(=O)N([C@@H](C)CO)C[C@H](C)[C@H](CN(C)C(=O)Nc1ccc(F)cc1)OCCCC[C@H](C)O2 | inactive |
| NCCCCCc1nnc(SCC(N)=O)o1 | inactive |
| COc1ccccc1C(=O)Nc1ccc2c(c1)C(=O)N(C)[C@@H]1CC[C@@H](CC(=O)NCCc3ccncc3)O[C@H]1CO2 | inactive |
| CO[C@@H]1CN(C)C(=O)c2cc(NC(=O)CC(F)(F)F)ccc2OC[C@@H](C)N(S(=O)(=O)c2cn(C)cn2)C[C@@H]1C | inactive |
| C[C@H]1CN([C@@H](C)CO)C(=O)CCCn2cc(nn2)CO[C@@H]1CN(C)S(=O)(=O)c1ccc2ccccc2c1 | inactive |
| CN(C)Cc1cn(CC[C@@H]2CC[C@H](NS(=O)(=O)c3ccccc3)[C@H](CO)O2)nn1 | inactive |
| C[C@@H]1CN([C@@H](C)CO)C(=O)c2cc(NC(=O)Nc3ccc(C(F)(F)F)cc3)ccc2O[C@@H](C)CCCCO[C@@H]1CN(C)C(=O)NC1CCCCC1 | inactive |
| O=C(Cc1nn[nH]n1)NS(=O)(=O)c1ccccc1 | inactive |
| COc1ccc(S(=O)(=O)N(C)C[C@@H]2OCCCC[C@H](C)Oc3ccc(NC(=O)NC4CCCCC4)cc3C(=O)N([C@H](C)CO)C[C@H]2C)cc1 | inactive |
| Cc1noc(C)c1S(=O)(=O)Nc1ccc2c(c1)C(=O)N([C@H](C)CO)C[C@H](C)[C@@H](CN(C)Cc1ccc(Cl)c(Cl)c1)OCCCC[C@H](C)O2 | inactive |
| CCCN1C(C)=C(C(=O)OC)[C@@H](c2cccc([N+](=O)[O-])c2)C(C(=O)ON2CCC(c3ccccc3)(c3ccccc3)CC2)=C1C | active |
